According to the supplement of paper PMC10515830:
Counter-ions that a name gives are not always drawn.

Experiments:
Conditions in all cases: 10 µM; exposure time 6 h
[1] = system: Danio rerio larvae (5 dpf); experiment: difference in excitability vs DMSO (percentage points); higher = more excitable than DMSO
Outline: (§1)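 In 96-well plates, 48 wild-type zebrafish larvae aged 5 dpf per compound received 100 µL egg water with library compound at 10 µM final for 6 h. Three hours into this, a 3-h programme of moving lines and 100 ms, 400Hz tones ran at 28.5 ℃ while plates were photographed every 6 s. Z-LaP Tracker scored the behaviours, and each is given as the compound mean minus the vehicle control mean in percentage points.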

[2] = system: Danio rerio larvae (5 dpf); experiment: difference in startle response vs DMSO (percentage points); higher = stronger startle than DMSO
Outline: as §1

[3] = system: Danio rerio larvae (5 dpf); experiment: difference in activity during first hour vs DMSO (percentage points); higher = more activity than DMSO
Outline: as §1

[4] = system: Danio rerio larvae (5 dpf); experiment: difference in habituation to acoustic stimuli vs DMSO (percentage points); higher = more habituation than DMSO
Outline: as §1

[5] = system: Danio rerio larvae (5 dpf); experiment: difference in combined optomotor response to red, green and blue moving lines vs DMSO (percentage points); higher = stronger optomotor response than DMSO
Outline: as §1

| Structure (SMILES) | difference in excitability [1] | difference in startle response [2] | difference in activity during first hour [3] | difference in habituation to acoustic stimuli [4] | difference [5] |
| --- | --- | --- | --- | --- | --- |
| O=C(O)c1cn(C2CC2)c2cc(N3CCNCC3)c(F)cc2c1=O [Ciprofloxacin (hydrochloride)] | 5.21 | -3.39 | 16.5 | 2.26 | 2.77 |
| CCOc1ccc2ccccc2c1C(=O)N[C@@H]1C(=O)N2[C@@H]1SC(C)(C)[C@@H]2C(=O)O [Nafcillin (sodium salt hydrate)] | 3.99 | -0.0381 | 19.4 | -2.07 | 5.58 |
| N=C(NCCCCCCNC(=N)NC(=N)Nc1ccc(Cl)cc1)NC(=N)Nc1ccc(Cl)cc1 [Chlorhexidine (hydrochloride)] | 11.8 | -11 | -19.9 | -10.2 | -17.6 |
| CN1C2CCCC1CC(NC(=O)c1nn(C)c3ccccc13)C2 (stereo not given) [Granisetron (hydrochloride)] | 5.31 | 0.419 | 15 | 0.641 | 7.51 |
| Nc1nc(O)c2ncn(CCC(CO)CO)c2n1 [Penciclovir] | 7.86 | 12.1 | 13.9 | -1.73 | 11.3 |
| CSc1ccc2c(c1)N(CCC1CCCCN1C)c1ccccc1S2 (stereo not given) [Thioridazine (hydrochloride)] | 19.8 | -0.778 | 12.9 | -8.21 | -5 |
| CCCCC(=O)N(Cc1ccc(-c2ccccc2-c2nnn[nH]2)cc1)[C@H](C(=O)O)C(C)C [Valsartan] | -0.389 | 4.11 | 2.08 | -3.08 | 3.88 |
| CC(CCc1ccccc1)NCC(O)c1ccc(O)c(C(N)=O)c1 (stereo not given) [Labetalol (hydrochloride)] | 3.49 | 0.137 | 5.09 | 3.73 | -2.36 |
| C=C1[C@H](CO)[C@@H](O)C[C@@H]1n1cnc2c(=O)[nH]c(N)nc21 [Entecavir (hydrate)] | -1.86 | 2.04 | -1.96 | 5.32 | 0.96 |
| CC(C)(C)NC[C@H](O)COc1nsnc1N1CCOCC1 [Timolol (maleate)] | 6.66 | -3.72 | 0.276 | -0.906 | 6.47 |
| NC[C@H]1CC[C@H](C(=O)O)CC1 [Tranexamic Acid] | 6.95 | 8.18 | 13.1 | 1.19 | 10.9 |
| Cn1cnc2c(F)c(Nc3ccc(Br)cc3F)c(C(=O)NOCCO)cc21 [Binimetinib] | -0.212 | -0.502 | 15.3 | -0.78 | 7.07 |
| OB1OCc2cc(F)ccc21 | 13.7 | -1.36 | -11.7 | 2.38 | 4.85 |
| CC(=O)CCCCn1c(=O)c2c(ncn2C)n(C)c1=O [Pentoxifylline] | 11.4 | 2.26 | 8.3 | 4.08 | 6.01 |
| CC(=O)O[C@H]1C[C@@H]2CC[C@@H]3[C@H](CC[C@@]4(C)[C@H]3C[C@H]([N+]3(C)CCCCC3)[C@@H]4OC(C)=O)[C@@]2(C)C[C@@H]1N1CCCCC1 [Vecuronium (bromide)] | 11.8 | -0.798 | -6.01 | 3.25 | -1.83 |
| O=c1ccn([C@@H]2O[C@H](CO)[C@@H](O)[C@H]2O)c(=O)[nH]1 [Uridine] | -2.47 | -2.07 | 11.4 | -2.41 | 1.41 |
| CN1CCCC(n2nc(Cc3ccc(Cl)cc3)c3ccccc3c2=O)CC1 (stereo not given) [Azelastine (hydrochloride)] | 19.9 | 1.87 | -5.88 | -2.38 | 3.47 |
| CC(c1cc2ccccc2s1)N(O)C(N)=O (stereo not given) [Zileuton] | 3.87 | -0.493 | -3.58 | -0.832 | 6 |
| CC(C(=O)O)c1ccc(-c2ccccc2)c(F)c1 (racemic) [(±)-Flurbiprofen] | 17.6 | -8.24 | 15 | -6.69 | -3.74 |
| N=C(N)c1ccc(OCCCCCOc2ccc(C(=N)N)cc2)cc1 [Pentamidine] | 17 | 5.88 | -2.12 | 0.725 | 5.19 |
| CN1CCc2cccc3c2[C@H]1Cc1ccc(O)c(O)c1-3 [(-)-Apomorphine (hydrochloride hydrate)] | 19.8 | -2.6 | -20.1 | -5.47 | -13 |
| C[C@H](Cc1cc2c(c(C(N)=O)c1)N(CCCO)CC2)NCCOc1ccccc1OCC(F)(F)F [Silodosin] | 15.3 | 3.54 | 3.31 | -5.47 | 4.97 |
| C[C@@H]1C/C=C/C=C/C=C/C=C/[C@H](O[C@@H]2O[C@H](C)[C@@H](O)[C@H](N)[C@@H]2O)C[C@@H]2O[C@](O)(C[C@@H](O)C[C@H]3O[C@@H]3/C=C/C(=O)O1)C[C@H](O)[C@H]2C(=O)O [Natamycin] | 2.79 | -1.51 | 0.445 | 3.82 | 3.97 |
| CCCCNC(=O)NS(=O)(=O)c1ccc(C)cc1 [Tolbutamide] | 1.04 | -0.31 | 15.1 | 0.867 | 0.664 |
| CCCN(CCC)S(=O)(=O)c1ccc(C(=O)O)cc1 [Probenecid] | -3.91 | 4.06 | 8.09 | 3.84 | 9.2 |
